Read-outs that look alike come from different tables or passages of the source.
Key:
Design in all cases: species or system human, MV4-11 + K-562 + COLO205 + SK-N-BE2 + OVCAR-8
AXL = settings: read-out: apparent Kd, n = 1
CSK = settings: read-out: apparent Kd, n = 1
EPHA1 = settings: read-out: apparent Kd, n = 1
EPHB3 = settings: read-out: apparent Kd, n = 1
LYN = settings: read-out: apparent Kd, n = 1
MTOR = settings: read-out: apparent Kd, n = 1
PIK3CG = settings: read-out: apparent Kd, n = 1
RIPK2 = settings: read-out: apparent Kd, n = 1
ULK1 = settings: read-out: apparent Kd, n = 1
JAK2 = settings: read-out: apparent Kd, n = 1
CDC42BPA = settings: read-out: apparent Kd; compound concentrations: 100 nM and 1000 nM (sheet 'Samples'), CATDS: 3.9597453798327397E-3; n = 1
CDC42BPB = settings: read-out: apparent Kd, n = 1
CDC42BPG = settings: read-out: apparent Kd, n = 1
CDK2 = settings: read-out: apparent Kd, compound concentrations: 100 nM and 1000 nM (sheet 'Samples'), n = 1
CDK9 = settings: read-out: apparent Kd; compound concentrations: 100 nM and 1000 nM (sheet 'Samples'), CATDS: 4.5836362442514197E-3; n = 1
PRKG1 = settings: read-out: apparent Kd, n = 1
ROCK1 = settings: read-out: apparent Kd, compound concentrations: 100 nM and 1000 nM (sheet 'Samples'), n = 1
PDGFRB = settings: read-out: apparent Kd, n = 1
TGFBR2 = settings: read-out: apparent Kd; compound concentrations:100 nM and 1000 nM (sheet 'Samples'); n = 1
[1] = compound concentrations:100 nM and 1000 nM (sheet 'Samples')

SMILES: O=C1NC(=O)C(N2CCc3ccccc32)=C1c1ccccc1Cl [SB-373598]
- potency estimated from few doses (AXL; [1]): 775 nM
- potency estimated from few doses (CSK; [1]): 273 nM
- potency estimated from few doses (EPHA1; [1]): 207 nM
- potency estimated from few doses (EPHB3; [1]): 549 nM
- potency estimated from few doses (LYN; [1]): 210 nM
- potency estimated from few doses (MTOR; [1]): 461 nM
- potency estimated from few doses (PIK3CG; [1]): 1110 nM
- potency estimated from few doses (RIPK2; [1]): 273 nM
- potency estimated from few doses (ULK1; [1]): 305 nM

SMILES: Cl.Nc1c(C(=O)c2cccc(C#CCN3CCCCC3)c2)cnn1-c1ccc(F)cc1 [RO1154461-001]
- potency estimated from few doses (CSK; compound concentrations: 100 nM and 1000 nM (sheet 'Samples'), CATDS: 1.25977312115917E-2): 877 nM
- potency estimated from few doses (EPHA1; compound concentrations: 100 nM and 1000 nM (sheet 'Samples'), CATDS: 1.62394808146854E-2): 463 nM
- potency estimated from few doses (EPHB3; compound concentrations: 100 nM and 1000 nM (sheet 'Samples'), CATDS: 1.0883176780773701E-2): 1390 nM
- potency estimated from few doses (JAK2; compound concentrations: 100 nM and 1000 nM (sheet 'Samples'), CATDS: 2.2434778262680002E-2): 240 nM
- potency estimated from few doses (RIPK2; compound concentrations: 100 nM and 1000 nM (sheet 'Samples'), CATDS: 1.2186963927709901E-2): 966 nM

SMILES: Cn1ncc2c(N)ncnc21 [SKF-18267]
- potency estimated from few doses (AXL; compound concentrations: 100 nM and 1000 nM (sheet 'Samples'), CATDS: 4.1647880989247304E-3): 1210 nM
- potency estimated from few doses (CDC42BPA): 1370 nM
- potency estimated from few doses (CDC42BPB; compound concentrations: 100 nM and 1000 nM (sheet 'Samples'), CATDS: 4.0403129227197304E-3): 1300 nM
- potency estimated from few doses (CDC42BPG; compound concentrations: 100 nM and 1000 nM (sheet 'Samples'), CATDS: 5.4078712502347798E-3): 700 nM
- potency estimated from few doses (CDK2; CATDS: 5.1697348126272004E-3): 762 nM
- potency estimated from few doses (CDK9): 974 nM
- potency estimated from few doses (CSK; compound concentrations: 100 nM and 1000 nM (sheet 'Samples'), CATDS: 4.6419413759929496E-3): 948 nM
- potency estimated from few doses (EPHA1; compound concentrations: 100 nM and 1000 nM (sheet 'Samples'), CATDS: 6.5055673029188101E-3): 506 nM
- potency estimated from few doses (EPHB3; compound concentrations: 100 nM and 1000 nM (sheet 'Samples'), CATDS: 3.3263666790724102E-3): 2290 nM
- potency estimated from few doses (JAK2; compound concentrations: 100 nM and 1000 nM (sheet 'Samples'), CATDS: 4.4372825621257503E-3): 1050 nM
- potency estimated from few doses (LYN; compound concentrations: 100 nM and 1000 nM (sheet 'Samples'), CATDS: 5.9641678427723097E-3): 586 nM
- potency estimated from few doses (MTOR; compound concentrations: 100 nM and 1000 nM (sheet 'Samples'), CATDS: 1.26439105920185E-2): 192 nM
- potency estimated from few doses (PIK3CG; compound concentrations: 100 nM and 1000 nM (sheet 'Samples'), CATDS: 9.5970287600273298E-3): 280 nM
- potency estimated from few doses (PRKG1; compound concentrations: 100 nM and 1000 nM (sheet 'Samples'), CATDS: 4.7487342618258797E-3): 904 nM
- potency estimated from few doses (ROCK1; CATDS: 4.4818399275614899E-3): 1020 nM
- potency estimated from few doses (ULK1; compound concentrations: 100 nM and 1000 nM (sheet 'Samples'), CATDS: 3.78452040785661E-3): 1550 nM

SMILES: CCn1c(-c2nonc2N)nc2c(C#CC(C)(C)O)nc(OC[C@@H](N)c3ccccc3)cc21 [GSK938890A]
- potency estimated from few doses (PRKG1; compound concentrations: 100 nM and 1000 nM (sheet 'Samples'), CATDS: 5.6529109044468798E-2): 866 nM

SMILES: Cl.ON=C1CCc2cc(-c3nc(C4CCNCC4)[nH]c3-c3ccncc3)ccc21 [SB-614067-R]
- potency estimated from few doses (RIPK2; [1]): 320 nM

SMILES: CCn1c(-c2nonc2N)nc2c(C#CC(C)(C)O)nc(OCCNC)cc21.Cl [GSK949675A]
- potency estimated from few doses (PRKG1; [1]): 1370 nM

SMILES: Fc1ccc(-c2c(-c3ccncc3)[nH]c3cccnc23)cc1 [RO1153853-000]
- potency estimated from few doses (RIPK2; compound concentrations: 100 nM and 1000 nM (sheet 'Samples'), CATDS: 7.5197956220231496E-2): 498 nM

SMILES: NCCNS(=O)(=O)c1ccc(-c2ccnc3[nH]ccc23)cc1 [GSK977617A]
- potency estimated from few doses (AXL; [1]): 1330 nM
- potency estimated from few doses (CDC42BPB; [1]): 1700 nM
- potency estimated from few doses (CDC42BPG; [1]): 442 nM
- potency estimated from few doses (CSK; [1]): 757 nM
- potency estimated from few doses (EPHA1; [1]): 723 nM
- potency estimated from few doses (EPHB3; [1]): 1780 nM
- potency estimated from few doses (LYN; [1]): 936 nM
- potency estimated from few doses (PRKG1; [1]): 621 nM
- potency estimated from few doses (RIPK2; [1]): 974 nM
- potency estimated from few doses (ULK1; [1]): 718 nM

SMILES: CCn1c(-c2nonc2N)nc2c(C#CCN)ncc(OCCCN)c21.O=C(O)C(F)(F)F [GSK561866B]
- potency estimated from few doses (JAK2; compound concentrations: 100 nM and 1000 nM (sheet 'Samples'), CATDS: 0.29802313015986498): 12.9 nM
- potency estimated from few doses (ROCK1; CATDS: 8.4465602866789904E-2): 1010 nM

SMILES: CCn1c(-c2nonc2N)nc2c(-c3ccccc3)ncc(OCCCN)c21.CCn1c(-c2nonc2N)nc2c(-c3ccccc3)ncc(OCCCN)c21.O=C(O)C(F)(F)F.O=C(O)C(F)(F)F [GSK260205A]
- potency estimated from few doses (CDC42BPG; compound concentrations: 100 nM and 1000 nM (sheet 'Samples'), CATDS: 6.3279699360334701E-2): 187 nM
- potency estimated from few doses (PDGFRB; compound concentrations: 100 nM and 1000 nM (sheet 'Samples'), CATDS: 3.4568718881872497E-2): 808 nM

SMILES: Clc1cc(Cl)cc(Nc2ccnc(Nc3cc(Cl)cc(Cl)c3)n2)c1 [GSK175726A]
- potency estimated from few doses (AXL; compound concentrations: 100 nM and 1000 nM (sheet 'Samples'), CATDS: 8.4752300032334103E-3): 1710 nM
- potency estimated from few doses (CSK; compound concentrations: 100 nM and 1000 nM (sheet 'Samples'), CATDS: 1.17668577174877E-2): 462 nM
- potency estimated from few doses (EPHA1; compound concentrations: 100 nM and 1000 nM (sheet 'Samples'), CATDS: 1.41379738320296E-2): 280 nM
- potency estimated from few doses (EPHB3; compound concentrations: 100 nM and 1000 nM (sheet 'Samples'), CATDS: 8.8361902766531698E-3): 1370 nM
- potency estimated from few doses (JAK2; compound concentrations: 100 nM and 1000 nM (sheet 'Samples'), CATDS: 2.01521439750539E-2): 131 nM
- potency estimated from few doses (LYN; compound concentrations: 100 nM and 1000 nM (sheet 'Samples'), CATDS: 1.7701594212269099E-2): 169 nM
- potency estimated from few doses (MTOR; compound concentrations: 100 nM and 1000 nM (sheet 'Samples'), CATDS: 1.7554405068834999E-2): 172 nM
- potency estimated from few doses (RIPK2; compound concentrations: 100 nM and 1000 nM (sheet 'Samples'), CATDS: 1.18071418274956E-2): 457 nM
- potency estimated from few doses (ULK1; compound concentrations: 100 nM and 1000 nM (sheet 'Samples'), CATDS: 8.5136949732422407E-3): 1670 nM

SMILES: CN(C)CCNC(=O)Nc1ccc(N(C)c2ccnc(Nc3ccc(CS(C)(=O)=O)cc3)n2)cc1.Cl [GW830900A]
- potency estimated from few doses (JAK2; [1]): 1050 nM
- potency estimated from few doses (PDGFRB; [1]): 1330 nM
- potency estimated from few doses (TGFBR2): 1550 nM

SMILES: O=C(O)C(F)(F)F.O=c1[nH]ccc2nc(N[C@@H]3CCNC3)nc(Nc3ccc4c(c3)S(=O)(=O)CC4)c12 [GSK2181306A]
- potency estimated from few doses (CDC42BPB; compound concentrations: 100 nM and 1000 nM (sheet 'Samples'), CATDS: 8.6780352700712906E-3): 1380 nM
- potency estimated from few doses (CDK2; CATDS: 1.3422730745161799E-2): 398 nM
- potency estimated from few doses (JAK2; compound concentrations: 100 nM and 1000 nM (sheet 'Samples'), CATDS: 1.0295673104193499E-2): 781 nM
- potency estimated from few doses (PDGFRB; compound concentrations: 100 nM and 1000 nM (sheet 'Samples'), CATDS: 8.63750114385467E-3): 1400 nM
- potency estimated from few doses (PIK3CG; compound concentrations: 100 nM and 1000 nM (sheet 'Samples'), CATDS: 1.1005849922452E-2): 648 nM
- potency estimated from few doses (ROCK1; CATDS: 8.6334191105918393E-3): 1410 nM
- potency estimated from few doses (ULK1; compound concentrations: 100 nM and 1000 nM (sheet 'Samples'), CATDS: 1.11724420901094E-2): 623 nM

From PMC11062922 (Nature Chemical Biology, 2023)
